HT1080NT lethal – kills 2HG-producing HT-1080-NT fibrosarcoma cells; Potency, µM (series often up to 46.1 µM), actives largely listed as cytotoxic; HT-1080-NT fibrosarcoma viability, CellTiter-Glo ATP luminescence, 48 h; 1.6% of 360,000 active;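 note: NT is the 2HG producing partner of a matched IDH1 knockdown line; nearly all actives have a fitted effect of over 55% in size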
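Fibrosarcoma NT cells, 750 per well in 5% FBS RPMI, were exposed to compound for 48 hours. Viability: CellTiter-Glo luminescence.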
IL1B secr inh – inflammasome signaling inhibition, IL-1 beta readout; THP-1 LPS/ATP IL-1B secretion, AlphaLISA, 16 h; hits give low values; activity change, % at 57.5 µM; 4.7% of 360,000 active; AID 743279; in the data active = activity change below about -50%; inconclusive = mostly about -30% to -49%
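THP-1 cells pretreated 1 hr with compounds (up to 57.5 uM final), then stimulated with LPS (250 ng/mL final) plus ATP (1.25 mM final); secreted IL-1B measured by AlphaLISA after 16 hr, decreased signal indicating inhibition.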
DT40 TDP1 no CPT – qHTS for Inhibitors of human tyrosyl-DNA phosphodiesterase 1 (TDP1): qHTS in cells in absence of CPT; DT40 Tdp1-/- hTDP1 cells, no CPT, ATP luminescence, 48 h; Potency, µM (doses to about 46.2 µM), actives largely listed as inhibitors; 15% of 420,000 active; note: nearly all actives have a fitted effect of over 55% in size
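No-CPT arm: Tdp1-/-;hTDP1 DT40 cells (400/well) plus compounds, incubated ≥48 hr at 37 °C. Readout CellTiter-Glo luminescence.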
DT40 TDP1 CPT – growth inhibition of DT40 Tdp1-/-;hTDP1 cells with camptothecin (screen for TDP1 inhibitors) | Potency, µM (top dose mostly 46.2 µM), most hits filed as inhibitors | 12% of 420,000 active | chicken DT40 Tdp1-/-;hTDP1 cells + 20 nM CPT, ATP luminescence, 48 h; note: nearly all actives have a fitted effect of over 55% in size
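Chicken DT40 Tdp1-/- cells stably complemented with human TDP1 were seeded at 400 cells/well in medium containing 20 nM camptothecin, exposed to pin-transferred compounds, and grown at 37 °C for at least 48 hr. Viability was read as ATP luminescence.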
HT1080 IDH1KD tx – HT-1080 IDH1 knockdown cell toxicity (counter line); Potency, µM (series often up to 46.1 µM), usual class: cytotoxic; 2% of 360,000 active; HT-1080 IDH1 knockdown viability, ATP luminescence, 48 h
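Assay cells: HT-1080 with IDH1 knockdown, 750 per well, RPMI/5% FBS. Exposure: 48 h at 37 °C following 2 h pre-incubation. Read: CellTiter-Glo luminescence; fitted concentration-response, curve class assigned.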
Numbers stand for hits; - = inactive; ? = inconclusive; . = no result given; ! = not confirmed by another sample; [ ] = another dose, or the depositor's remark. An excerpt weighted towards active compounds, which were near 19% of everything screened. Unless noted, calls come from the whole dose curve; as a rule, active = well fitted curve in the direction sought with a large enough effect; inconclusive = small, poorly fitted or top-dose-only effect, or another doubt; inactive = no such curve, though single readings can be large; an effect the other way counts as inactive or inconclusive.

SMILES	HT1080NT lethal	IL1B secr inh	DT40 TDP1 no CPT	DT40 TDP1 CPT	HT1080 IDH1KD tx
CC1=NN(C(=O)c2csc(C)c2)C(O)(C(F)(F)F)C1 (stereo not drawn)	-	-	0.13µM	0.13µM	-
O=C(c1ccccc1F)N1CCN(S(=O)(=O)c2ccc3c(c2)OCCO3)CC1	-	-	?	11.6µM	-
CCC1CN(C(=O)Nc2ccc(C)cc2)c2cc(C)ccc2O1 (stereo not drawn)	-	-	16µM	?	-
Cc1ccccc1Oc1cc(-n2ncc(Cl)c(Cl)c2=O)ncn1	13µM	-106	0.41µM	0.65µM	7.3µM
CSc1cccc(CN2CCC(Oc3ccc(C(=O)N4CCCCC4)cc3)CC2)c1	?	-88	-	?	?
O=C(Cn1c(=O)n(-c2ccccc2Cl)c(=O)c2sc3ccccc3c21)NC1CCCCC1	.	.	?	-	.
CC(C)Oc1ccc2c(=O)c(-c3ccccc3)coc2c1	?	-	18µM!	?	-
Cc1ccccc1CN1C(=O)c2ccccc2Sc2ccc(C(=O)NCCN3CCOCC3)cc21	-	-	23µM	?	-
Cc1ccc(-c2nnn(CC(=O)Nc3ccccc3N3CCOCC3)n2)cc1	?	-	?	?	-
CCn1cc(C(=O)NCc2ccco2)c(=O)c2ccc(C)nc21	-	-	?	-	-
O=C(Cc1ccc(S(=O)(=O)N2CCOCC2)s1)Nc1ccccc1N1CCOCC1	-	-	12µM	?	-
Cc1ccn(CCC(=O)N2CCCC(N3CCN(c4ccccc4C)CC3)C2)n1 (stereo not drawn)	-	-	?	?	-
CC(C)Cc1nnc(NC(=O)CCC(=O)N2CCN(Cc3ccc(F)cc3)CC2)s1	-	-	-	?	-
CC(CN1CCN(CC(C)C(=O)c2ccccc2)CC1)C(=O)c1ccccc1 (stereo not drawn)	-	-	-	?	-
CCCc1cc(N2CCN(c3ccccc3)CC2)n2cnnc2n1	.	.	-	?	.
Nc1ccn([C@@H]2O[C@H](CNCc3ccc(OCC(=O)Nc4nccs4)cc3)[C@@H](O)[C@H]2O)c(=O)n1	-	-	-	-	-
COc1ccc2nc(SCc3nc(N)nc(Nc4ccccc4)n3)[nH]c2c1	-	-	16µM	?	-
CCc1cccc(C)c1NC(=O)CN1C(=O)c2cccc3cccc1c23	.	.	-	-	.
Fc1ccc(NC(=S)NCc2ccc3c(c2)OCO3)cc1	-	-	?	?	-
CCN(CC)CCn1c2ccccc2c2nc3ccccc3nc21	-	-97	23µM	?	-
COc1ccc(Cl)cc1Nc1nc(C)cc(C)c1C(N)=O	-	-	-	-	-
CCC[N+]1(CC#CCC(c2ccccc2)c2ccccc2)CCCCC1	-	-84.8	1.3µM	1.46µM	?
Cc1onc(-c2ccccc2)c1C(=O)NC(=S)NNC(=O)c1cc(-c2ccc(F)cc2)n[nH]1	?	-	21µM	?	?
COc1ccccc1/C=C\C(=O)OC[C@@H]1CCCN2CCCC[C@H]12	.	.	-[9.04 µM]	-[9.04 µM]	.
CCCn1c(C(C)Nc2nc(-c3cc(Cl)c(N)c(Cl)c3)cs2)nc2cc(Cl)c(N3CCCCC3)cc21 (stereo not drawn)	-	-	?	18.4µM	-
SMILES	HT1080NT lethal	IL1B secr inh	DT40 TDP1 no CPT	DT40 TDP1 CPT	HT1080 IDH1KD tx
CN1CCN(C(=O)C2=C[C@H](c3csc4ccccc34)C[C@H](OCCCCO)O2)CC1	-	-	-	?	-
CCn1c2ccccc2c2cc(NC(=O)CNCC3CCCO3)ccc21 (stereo not drawn)	?	-52.1	?	?	-
CCN(C1CCCCC1)S(=O)(=O)c1ccc(-n2cnnn2)c(C)c1	-	-	-	-	-
Cc1cc(C)c(NC(=O)CSc2cn(CC(=O)N3CCOCC3)c3ccccc23)c(C)c1	.	.	-	-	.
CN(C)S(=O)(=O)c1ccc(NCC2COc3ccccc3O2)c([N+](=O)[O-])c1 (stereo not drawn)	-	-	23µM	16µM	-
CN1CC[C@@H]2C(=O)N3CCc4ccc(-c5ccc6c(c5)OCO6)cc4[C@@H]3C[C@@H]21	-	-	?	18µM	-
COc1ccc(OCC(=O)Nc2ccc3c(c2)nc(CN2CCCC2)n3C)cc1	-	-	?	?	-
O=C(Nc1ccc(Br)cn1)c1cccc(-c2cc3ccccc3oc2=O)c1	?	-	?	?	23µM
CC1(C)Cc2c(sc3nnn(Cc4ccc(Cl)cc4)c(=O)c23)CO1	-	-	13µM	?	-
O=C(Nc1ccccc1)OCC(CN1CCCCC1)OC(=O)Nc1ccccc1 (stereo not drawn)	-	?	?	?	-
CC(=O)c1cccc(NC(=O)CSc2nc(C3CC3)nc3ccccc23)c1	?	-96	16µM	?	?
c1cc(-c2cc3nc(NC4CCCCC4)ccn3n2)ccc1OCCN1CCOCC1	21µM	-76	3.3µM	3.3µM	21µM
O=S(=O)(Nc1nc2ccccc2nc1NCC1CCCO1)c1cccc(Cl)c1 (stereo not drawn)	-	-	16.4µM	?	-
C[C@]12c3[nH]c4ccc(Cl)cc4c3CCN1C(=O)[C@@H](CC(=O)NCCC1=CCCCC1)C[C@@H]2C(=O)N1CCCCC1	-	-	-	-	-
CC1(C)CC(=O)C=C(c2ccc(Oc3ccccc3)cc2)C1=O	-	-	?	?	-
CC(=O)Nc1ccc(-c2ccnc3c2CC(C(=O)Nc2cccc(C(F)(F)F)c2)O3)cc1 (stereo not drawn)	?	-	-	23µM	16µM
CCn1cc(C(=O)NCCCN(CC(C)C)CC(C)C)c(=O)c2cc(S(=O)(=O)N3CCc4ccccc4C3)ccc21	.	.	-	-	.
CC(NC(=O)c1cccs1)c1nnc(SCc2ccc(Cl)cc2Cl)n1C (stereo not drawn)	-	-	16µM	?	-
CCN(CC)C(=O)Oc1ccc2c(=O)c(-c3ccc(OC)cc3)c(C)oc2c1	-	-	-	-	-
COc1cccc(OC)c1C(=O)Nc1cccnc1	-	-	-	-	-
O=C(c1cccc(F)c1)N1CCC2(CCN(Cc3ccncc3)CC2)CC1	.	.	-	-	.
COC(CNC(=O)C1CCCN1C(=O)OCc1ccccc1)OC (stereo not drawn)	-	-	-	-	-
CCn1cc(C2=NOC(C(=O)Nc3c(C)nn(Cc4ccc(F)cc4)c3C)C2)c(C)n1 (stereo not drawn)	-	-	?	?	-
